From PubChem BioAssay (Tox21)
Results filed as inconclusive are left out. Entries that show only a call come without a potency. Activity calls are given as the source filed them. The call rests on the fitted dose curve; in most records, active means well fitted cell-killing curve with a large enough effect in the repeat runs; inconclusive means weak or mixed curves; inactive means no such curve, though single readings can be large or run the other way.

Assay: qHTS assay for identifying genotoxic compounds that show differential cytotoxicity against isogenic chicken DT40 cell lines with known DNA damage response pathways - Rad54/Ku70 mutant cell line (AID 743015); further: nearly all actives have a fitted effect of over 60% in size; further: potency means the concentration at half of the fitted maximal effect
Conditions: DT40 Rad54/Ku70 mutant viability, CellTiter-Glo, 40 h; series mostly up to 66.8 µM

SMILES | Potency
O=C(O)Cn1c(C(=O)Nc2nc(-c3ccccc3Cl)cs2)cc2ccccc21 | inactive
CCCCOCCOCCOCCOCCO | inactive
N=C(N=C(N)N)N1CCOCC1 | inactive
O=C(O)C1CCC(C(=O)O)CC1 (stereo unspecified) | 68.4 µM (active)
O=C1c2cccc(O)c2C(=O)c2c(O)cc(CO)cc21 | 24.3 µM (active)
CC(=O)O[C@@H]1C(=O)O[C@@H]2[C@H]1OC(=O)[C@@H]2OC(C)=O | 26.6 µM (active)
CCOC(=O)C1=C(C)NC(C)=C(C(=O)OC)C1c1cccc([N+](=O)[O-])c1 (stereo unspecified) | 26.6 µM (active)
CC(C)c1ccc2c(C(C)C)cc(C(C)C)c(S(=O)(=O)O)c2c1 | inactive
Cc1cc(NC(=O)C(=O)O)cc(C)c1Oc1ccc(O)c2c1CCC2 | inactive
CC[C@H](C)[C@H](N)C(=O)O | inactive
CCN(CC)CCc1nc(-c2ccccc2)no1 | inactive
CCN(CC)CCOC(=O)C1(c2ccccc2)CCCC1 | 23.7 µM (active)
O=CNc1ccccc1 | inactive
CC(=O)N(O)CCCCCNC(=O)CCC(=O)N(O)CCCCCNC(=O)CCC(=O)N(O)CCCCCN | inactive
OCCC1CCCCN1 (stereo unspecified) | inactive
CCN1CCC[C@H]1CNC(=O)c1c(OC)ccc(Br)c1OC | inactive
CCOC(=O)C1=NN(c2ccccc2)C(=O)C1 | inactive
CCCc1ccccc1 | inactive
CCOc1cc(OCC)c(C(=O)CCC(=O)O)cc1OCC | inactive
CCCCOC(=O)c1ccccc1C(=O)OCC(CC)CCCC (stereo unspecified) | inactive
CCCCCC(CO)CCC (stereo unspecified) | inactive

Assay: qHTS assay to identify small molecule antagonists of the androgen receptor (AR) signaling pathway - cell viability counter screen (AID 743033; further: nearly all actives have a fitted effect of over 45% in size)
Conditions: AR-bla HEK293 viability, CellTiter-Glo luminescence, 16 h; series mostly up to 58.5 µM

SMILES | Potency
OCC1CC2CC1C1CCC(CO)C21 (stereo unspecified) | inactive
O=C(O)Cn1c(C(=O)Nc2nc(-c3ccccc3Cl)cs2)cc2ccccc21 | inactive
CCC(=O)OC(C)(C)C1CC=C(C)CC1 (stereo unspecified) | inactive
CCCCOCCOCCOCCOCCO | inactive
N=C(N=C(N)N)N1CCOCC1 | inactive
CN(C(=O)CCCOc1ccc2[nH]c(=O)ccc2c1)C1CCCCC1 | inactive
O=C1c2cccc(O)c2C(=O)c2c(O)cc(CO)cc21 | inactive
CC(=O)O[C@@H]1C(=O)O[C@@H]2[C@H]1OC(=O)[C@@H]2OC(C)=O | inactive
CCOC(=O)C1=C(C)NC(C)=C(C(=O)OC)C1c1cccc([N+](=O)[O-])c1 (stereo unspecified) | inactive
CC(C)c1ccc2c(C(C)C)cc(C(C)C)c(S(=O)(=O)O)c2c1 | inactive
CC1=CCC(C(C)C)C=C1 (stereo unspecified) | inactive
CCCCC(CC)(CO)CO | inactive
CCN(CC)CCNC(C(=O)OCCC(C)C)c1ccccc1 (stereo unspecified) | inactive
Cc1ccccc1N=Nc1ccc(N=Nc2c(O)ccc3ccccc23)c(C)c1 | inactive
Cc1cc(NC(=O)C(=O)O)cc(C)c1Oc1ccc(O)c2c1CCC2 | inactive
Cc1cccc(OCCOc2cccc(C)c2)c1 | inactive
CCN(CC)CCc1nc(-c2ccccc2)no1 | inactive
CCN(CC)CCOC(=O)C1(c2ccccc2)CCCC1 | inactive
O=CNc1ccccc1 | inactive
CC(=O)N(O)CCCCCNC(=O)CCC(=O)N(O)CCCCCNC(=O)CCC(=O)N(O)CCCCCN | inactive
OCCC1CCCCN1 (stereo unspecified) | inactive
CCN1CCC[C@H]1CNC(=O)c1c(OC)ccc(Br)c1OC | inactive
CCOC(=O)C1=NN(c2ccccc2)C(=O)C1 | inactive
CCOc1cc(OCC)c(C(=O)CCC(=O)O)cc1OCC | inactive
CN(C)CCCNCCCN | inactive
